This passage reports outcome and AC50 results from PubChem BioAssay (EPA / NIEHS).

Each structure is given as a SMILES string. Where “and” joins values, the source holds several entries; their conditions need not be identical. Identical values can stand only once. Results filed as inconclusive are left out. More than one record can exist for a structure, and the calls need not agree. Calls of active or inactive are those of the source. Rule for the calls, unless noted: active = hit-call score of the fitted dose curve at least 0.9, where 1 is the maximum; inactive = score below 0.9. Peptide text beside a SMILES is read from it.

For orientation: AC50 means the concentration giving half of the maximal activity seen.

Read-out in assay [1]: Collagen III, COL3A1 (gene 1281)
Kind of assay: BSK_MyoF_CollagenIII: BioMAP Diversity Plus: MyoF Assay for Collagen III Biomarker Activity (AID 2284239). As to conditions: primary human lung fibroblasts. The gist of the method:
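ELISA read-out of collagen III from human lung fibroblasts after 24 h of chemical treatment. The DMSO control served as negative control and baseline, with values fitted in the positive direction.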

Read-out in assay [2]: Interleukin 17F (IL17F), IL17F (gene 112744)
Kind of assay: BSK_BT_xIL17F: BioMAP Diversity Plus: BT Assay for Interleukin 17F (IL17F) Biomarker Activity (AID 2284243). The conditions noted are these: primary human B cells with PBMC. The gist of the method: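 Compound was added to co-cultures of human B cells and PBMC. After 24 hours, IL-17F released into the medium was measured with LumineX xMAP technology. Responses were then fitted upward relative to DMSO.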

Read-out in assay [3]: Interleukin 2 (IL2), IL2 (gene 3558)
Description: BSK_BT_xIL2: BioMAP Diversity Plus: BT Assay for Interleukin 2 (IL2) Biomarker Activity (AID 2284245). The conditions noted are these: primary human B cells with PBMC. The procedure, abridged: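 Secreted interleukin-2 from human B cell/PBMC co-cultures, measured 24 h post-dosing by Luminex multiplex immunoassay. Upward-direction curve fitting against DMSO baseline.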

Read-out in assay [4]: Basic fibroblast growth factor (bFGF), FGF2 (gene 2247)
Description: BSK_MyoF_bFGF: BioMAP Diversity Plus: MyoF Assay for Basic fibroblast growth factor (bFGF) Biomarker Activity (AID 2284246). The conditions noted are these: primary human lung fibroblasts. The procedure, abridged: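 In this multiplexed cell system, lung fibroblasts (human primary) receive test chemical for 24 h before ELISA detection of bFGF; DMSO defines baseline and the analysis direction is positive.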

Read-out in assay [5]: Collagen IV, COL4A1 (gene 1282)
Kind of assay: BSK_MyoF_CollagenIV: BioMAP Diversity Plus: MyoF Assay for Collagen IV Biomarker Activity (AID 2284247). The conditions noted are these: primary human lung fibroblasts. The procedure, abridged: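 Activity is scored as a signal increase over DMSO in an ELISA for Collagen IV, measured on human lung fibroblasts at 24 h after chemical treatment. Cytotoxicity is checked in parallel cultures by sulforhodamine B total-protein staining.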

Read-out in assay [6]: Plasminogen activator inhibitor-1 (PAI1), SERPINE1 (gene 5054)
Description: BSK_MyoF_PAI1: BioMAP Diversity Plus: MyoF Assay for Plasminogen activator inhibitor-1 (PAI1) Biomarker Activity (AID 2284256).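 For outcome: PAI-1 protein level measured by ELISA in fibroblast cultures; PAI-1 read 24 h after compound addition.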 As to conditions: primary human lung fibroblasts. The procedure, abridged:
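Primary human lung fibroblasts are dosed and incubated 24 h. PAI-1 is then measured by ELISA, while parallel cultures undergo SRB staining for overt cytotoxicity. Increases over DMSO define activity.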

Read-out in assay [7]: Monokine induced gamma interferon (MIG), CXCL9 (gene 4283)
Kind of assay: BSK_KF3CT_MIG: BioMAP Diversity Plus: KF3CT Assay for Monokine induced gamma interferon (MIG) Biomarker Activity (AID 2284248). The conditions noted are these: primary human keratinocytes with fibroblasts. The gist of the method:
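KF3CT system: keratinocyte/fibroblast co-culture, 24 h post-dose, MIG by ELISA; activity vs DMSO, positive fitting direction.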

Read-out in assay [8]: Collagen I, COL1A1 (gene 1277)
Description: BSK_hDFCGF_CollagenI: BioMAP Diversity Plus: hDFCGF Assay for Collagen I Biomarker Activity (AID 2284250). The conditions noted are these: primary human foreskin fibroblasts. The gist of the method: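 Cells were primary human foreskin fibroblasts treated for 24 h. Collagen I levels were then determined by ELISA and compared against DMSO controls.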

Read-out in assay [9]: Interferon-inducible T-cell alpha chemoattractant (ITAC), CXCL11 (gene 6373)
Description: BSK_hDFCGF_ITAC: BioMAP Diversity Plus: hDFCGF Assay for Interferon-inducible T-cell alpha chemoattractant (ITAC) Biomarker Activity (AID 2284251). The conditions noted are these: primary human foreskin fibroblasts. The gist of the method: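 ELISA readout of I-TAC after 24 h chemical exposure; human dermal foreskin fibroblast primary cells. Positive-direction fitting vs DMSO baseline. Parallel SRB total-protein staining (0.1% SRB after 10% TCA fixation, 560 nm) flags cytotoxicity.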

Read-out in assay [10]: Plasminogen activator inhibitor-1 (PAI1), SERPINE1 (gene 5054)
Description: BSK_KF3CT_PAI1: BioMAP Diversity Plus: KF3CT Assay for Plasminogen activator inhibitor-1 (PAI1) Biomarker Activity (AID 2284252). As to conditions: primary human keratinocytes with fibroblasts. The procedure, abridged:
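Signal is PAI-1 detected by ELISA in a human skin-derived keratinocyte/fibroblast co-culture, 24 h after dosing; DMSO served as negative control and baseline.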

Read-out in assay [11]: Interleukin-8 (IL8), CXCL8 (gene 3576)
Kind of assay: BSK_KF3CT_IL8: BioMAP Diversity Plus: KF3CT Assay for Interleukin-8 (IL8) Biomarker Activity (AID 2284254). The conditions noted are these: primary human keratinocytes with fibroblasts. The procedure, abridged:
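Chemicals were added to co-cultured human keratinocytes and foreskin fibroblasts, incubated 24 h, then IL-8 was quantified by ELISA. Cytotoxicity was tracked by sulforhodamine B total-protein staining in parallel cultures.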

Assay [12] in a line: CCTE_Mundy_HCI_hNP1_Casp3_7: CCTE's Caspase-Glo 3/7 Assay in human neuroprogenitor cells for Apoptosis, Mundy Lab (AID 2284240). The procedure, abridged: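 Neuroepithelial-lineage stem cells from WA09 embryonic cells were treated with chemicals after 40–44 h of culture. Twenty-four hours later, caspase-3/7 activation was detected luminescently after a 30 min room-temperature reagent step, with DMSO as baseline.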

Assay [13] is described as follows: CCTE_Mundy_HCI_hNP1_CellTiter: CCTE's Cell Titer-Glo 2 Assay in human neuroprogenitor cells for Viability, Mundy Lab (AID 2284241; active = hit-call score of the fitted dose curve at least 0.9, where 1 is the maximum). The gist of the method:
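Measures ATP content in human neural progenitors derived from WA09 embryonic cells. Read-out at 26.5 hours after dosing, with DMSO serving as the negative control and baseline.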

Assay [14] is described as follows: CCTE_Mundy_HCI_Cortical_Synap_Neur_Matur_NeuronCount: CCTE's Synaptogenesis and Neurite Maturation Assay in rat cortical cells for Neuron Count, Mundy Lab (AID 2284242; active = hit-call score of the fitted dose curve at least 0.9, where 1 is the maximum). The gist of the method: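 Imaging-based neuron count in rat cortical cultures after chemical exposure from DIV 7 to DIV 12, with AraC added at DIV 5. Activity is fitted relative to DMSO.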

On to `C=CCCCCCCCCC=O`, for which the result in [1], in assay [2], in assay [3], in [4], in assay [5] and in [6] was inactive.
As for `CCCCCCCO`, the result in assay [1], in [2], in [3], in [4], in [5] and in [6] was inactive.
Take `CCC1(C)C(=O)N(Cl)C(=O)N1Cl` (stereo not drawn): the result in [1], in assay [2], in assay [3], in [4], in assay [5] and in assay [6] was inactive.
Take `O=C(Oc1ccccc1)c1ccccc1C(=O)Oc1ccccc1`: the outcome in assay [1], in assay [2], in assay [3], in assay [4], in assay [5] and in [6] was inactive.
For the compound `Nc1cccc(N)n1`, the result in [1], in [2], in assay [3], in assay [4], in assay [5] and in assay [6] was inactive.
Consider `C=CC(=O)OCC(C)OCC(C)OCC(C)OC(=O)C=C` (stereo not drawn), for which the AC50 in assay [1] was 30.9 µM (active); in [2], 7.15 µM (active); in [3], 9.17 µM (active); in [4], 31.1 µM (active); in assay [5], 23.5 µM (active); in assay [6] it was 30.9 µM (active).
Consider `C=CC(=O)OCCCCCCCC(C)C`, for which the outcome in assay [1], in [2], in [3], in assay [4], in assay [5] and in assay [6] was inactive.
For `CCOC(=O)/C=C\C(=O)OCC`, the result in [1], in [2], in assay [3], in [4], in assay [5] and in [6] was inactive.
`Nc1nc(N)nc(-c2ccccc2)n1`: the outcome in assay [7], in assay [8], in assay [9], in [10] and in assay [11] was inactive.
For the compound `O=C1CCCCCCCCCCCN1`, the outcome in assay [1], in [2], in [3], in [4], in assay [5] and in [6] was inactive.
`CCCCCCCCCCCC(=O)N(C)CC(=O)O`: the outcome in assay [7], in [8], in assay [9], in assay [10] and in [11] was inactive.
On to `CCCCCC1=CCCC1=O`, for which the result in assay [1], in [2], in assay [3], in assay [4], in assay [5] and in assay [6] was inactive.
As for `Fc1ccc(Br)cc1`, the result in assay [1], in assay [2], in assay [3], in [4], in [5] and in assay [6] was inactive.
Regarding `Oc1ccccc1Cc1ccccc1O`, the result in assay [7], in assay [8], in assay [9], in assay [10] and in assay [11] was inactive.
Consider `CCCC(C)C(=O)OCC` (stereo not drawn), for which the result in assay [7], in assay [8], in [9], in assay [10] and in [11] was inactive.
`Cc1c(O)cccc1O`: the outcome in [1], in [2], in [3], in assay [4], in assay [5] and in [6] was inactive.
For `CC(c1cc(C(C)(C)C)cc(C(C)(C)C)c1O)c1cc(C(C)(C)C)cc(C(C)(C)C)c1O`, the result in [1], in assay [4], in assay [5] and in assay [6] was inactive. In addition, the AC50 in [2] was 18.1 µM (active); in assay [3] it was 20 µM (active).
For `CCOC(=O)C1=NOC(c2ccccc2)(c2ccccc2)C1`, the outcome in assay [1], in assay [2], in assay [3], in assay [4], in assay [5] and in assay [6] was inactive.
For the compound `Cc1c(C(=O)c2c[nH]n(C)c2=O)ccc(S(C)(=O)=O)c1C1=NOCC1`, the result in assay [12] and in [13] was inactive.
For `Cc1noc(NS(=O)(=O)c2ccc(N)cc2)c1C`, the compound was called inactive in assay [12] and in assay [13].
As to `CCCCNS(=O)(=O)c1ccccc1`, the call in assay [12], in assay [13] and in assay [14] was inactive.
Consider `CC/C=C\CCOC(=O)c1ccccc1O`, for which the AC50 in assay [1] was 36.1 µM (active); in [2], 20 µM (active); in assay [4], 31.3 µM (active); in [5] it was 33.2 µM (active); in assay [6], 31.3 µM (active). Also, the result in assay [3] was inactive.
For `c1ccc2sc(SSN3CCOCC3)nc2c1`, the AC50 in [1] is 28.4 µM (active); in assay [2], 19.9 µM (active); in [3], 28.1 µM (active); in assay [4] it was 28.8 µM (active); in assay [5], 14.9 µM (active); in assay [6], 29.8 µM (active).
On to `CCCCC1C(=O)N(c2ccccc2)N(c2ccccc2)C1=O`, for which the result in assay [1], in assay [2], in assay [4], in assay [5] and in assay [6] was inactive.
As for `COC(=O)[C@H](Cc1ccccc1)NC(=O)[C@@H](N)CC(=O)O` (H-Asp-Phe-OMe), the compound was called inactive in assay [12] and in assay [13].
Turning to `CCc1cccc(C)c1N(C(=O)CS(=O)(=O)O)C(C)COC` (stereo not drawn), the result in assay [1], in assay [2], in assay [3], in assay [4], in assay [5] and in assay [6] was inactive.
Take `CCNc1nc(NC(C)(C)C)nc(OC)n1`: the outcome in assay [1], in [2], in [3], in assay [4], in [5] and in assay [6] was inactive.
Consider `Oc1c(Cl)cc(Cl)c(Cl)c1Cl`, for which the AC50 in assay [1] was 16.5 µM (active); in assay [4], 20 µM (active); in assay [6], 28.3 µM (active). For the same compound, the result in assay [2], in [3] and in assay [5] was inactive.
On to `CC(C)[N+](C)(CCOC(=O)C1c2ccccc2Oc2ccccc21)C(C)C`, for which the outcome in assay [1], in assay [2], in assay [3], in assay [4] and in [5] was inactive. In addition, the AC50 in assay [6] was 0.0398 µM (active).
Consider `CC=C(C)C(C)=O`, for which the outcome in assay [1], in assay [2], in assay [3], in assay [4], in assay [5] and in assay [6] was inactive.
Take `CCCCCCCCCCCC(C)=O`: the result in assay [1], in [2], in assay [3], in assay [4], in assay [5] and in assay [6] was inactive.
Take `CC(C)C(=O)OCCc1ccccc1`: the result in assay [7], in assay [8], in assay [9], in assay [10] and in assay [11] was inactive.
Take `CC/C=C\C/C=C\C/C=C\CCCCCCCC(=O)OC`: the AC50 in assay [1] was 10.6 µM (active); in assay [2] it was 15.2 µM (active); in assay [3], 27.5 µM (active); in [4] it was 9.83 µM (active); in [5], 20 µM (active); in assay [6], 13.7 µM (active).
Turning to `c1ccc(Nc2cccc3ccccc23)cc1`, the AC50 in assay [7] is 38.9 µM (active) and 33.8 µM (active); in [8] it was 14.3 µM (active); in assay [9], 30.1 µM (active) and 30.3 µM (active); in [10] it was 27.4 µM (active) and 26.5 µM (active); in [11], 31.6 µM (active) and 29.4 µM (active). Further, in [8], the result was inactive.
`CC(CCC(=O)O)(c1ccc(O)cc1)c1ccc(O)cc1`: the result in assay [7], in assay [8], in assay [9], in assay [10] and in assay [11] was inactive.
